PubChem BioAssay AID1159580 (chemical genetic matrix, 2015)
Values joined by “and” are separate entries in the source; they are usually repeats but may differ in a detail not shown here. Equal entries are not always repeated. Hit rate of the full screen: of about 5,500 compounds, about 2,000 (36%) were called active. Roughly 18% stayed inconclusive and do not appear here. Cut-off read from the data, not from the text of the source: active = normalized growth mostly below about 0.91 (no sharp cut-off); inconclusive = no clear call, values can overlap the other calls; inactive = mostly above about 0.92. The list shows a part of the results.

Experiment: chemical genetic growth profiling, strain panel (AID 1159580);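 note: tested at 20 µM; growth read once vehicle control cultures reached saturation at 30 °C; 1 = growth at the plate median or of vehicle wells; lower values mean less growth of the strain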
Details: S. cerevisiae deletion strains, growth OD
[1] = locus YJR075W, strain HOC1, stronger effect = lower value
[2] = locus YNL128W, strain TEP1, stronger effect = lower value
[3] = locus YNL322C, strain KRE1, stronger effect = lower value

Measured: normalized growth

O=C(O)/C=C/C(=O)O
inactive: locus YAL040C, strain CLN3, stronger effect = lower value 1.02 | locus YCL061C, strain MRC1 (second series), stronger effect = lower value 1.01 | locus YDR363W, strain ESC2, stronger effect = lower value 1.01 | locus YER002W, strain NOP16, stronger effect = lower value 1.04 | [1] 1.01 | [2] 1.01 | locus YNL175C, strain NOP13, stronger effect = lower value 1.01 | locus YNL197C, strain WHI3, stronger effect = lower value 1 | locus YNL224C, strain SQS1, stronger effect = lower value 1 | [3] 1.02 | locus YOR083W, strain WHI5 (second series), stronger effect = lower value 1 | locus YPL055C, strain LGE1, stronger effect = lower value 1.02

COC(=O)/C=C/C(C)=C/C=C/C(C)=C/C=C/C=C(C)/C=C/C=C(C)/C=C/C(=O)O
active: locus YLR113W, strain HOG1, stronger effect = lower value 0.844
inactive: locus YAL013W, strain DEP1, stronger effect = lower value 1 | locus YAL021C, strain ccr4, stronger effect = lower value 1.02 | locus YAL026C, strain drs2, stronger effect = lower value 1.02 | locus YAL030W, strain snc1, stronger effect = lower value 1.02 | locus YBL061C, strain skt5, stronger effect = lower value 1.04 | locus YBR009C, strain hhf1, stronger effect = lower value 1.02 | locus YBR021W, strain FUR4, stronger effect = lower value 1.03 | locus YBR023C, strain chs3, stronger effect = lower value 1.03 | locus YBR171W, strain sec66, stronger effect = lower value 1.03 | locus YBR229C, strain ROT2, stronger effect = lower value 1.02 | locus YBR231C, strain swc5, stronger effect = lower value 1.02 | locus YBR279W, strain paf1, stronger effect = lower value 0.988 | locus YCL011C, strain gbp2, stronger effect = lower value 1.02 | locus YCL016C, strain dcc1, stronger effect = lower value 1.02 | locus YCL029C, strain bik1, stronger effect = lower value 1.01 | locus YCL061C, strain MRC1, stronger effect = lower value 1.02 | locus YCL069W, strain vba3, stronger effect = lower value 1.02 | locus YCR088W, strain abp1, stronger effect = lower value 1.02 | locus YDL005C, strain med2, stronger effect = lower value 1.01 | locus YDL035C, strain GPR1, stronger effect = lower value 1.02 | locus YDL040C, strain nat1, stronger effect = lower value 1.01 | locus YDL074C, strain BRE1, stronger effect = lower value 1 | locus YDL101C, strain DUN1, stronger effect = lower value 1.02 | locus YDL134C, strain PPH21, stronger effect = lower value 1.04 | locus YDL185W, strain tfp1, stronger effect = lower value 1.02 | locus YDL192W, strain arf1, stronger effect = lower value 1.01 | locus YDR001C, strain nth1, stronger effect = lower value 1.03 | locus YDR069C, strain doa4, stronger effect = lower value 1.04 | locus YDR101C, strain arx1, stronger effect = lower value 0.997 | locus YDR137W, strain rgp1, stronger effect = lower value 1.05 | locus YDR150W, strain NUM1, stronger effect = lower value 1.02 | locus YDR159W, strain sac3, stronger effect = lower value 1.05 | locus YDR162C, strain NBP2, stronger effect = lower value 1.03 | locus YDR195W, strain ref2 0.993 | locus YDR297W, strain sur2, stronger effect = lower value 1.03 | locus YDR318W, strain mcm21, stronger effect = lower value 1 | locus YDR334W, strain swr1, stronger effect = lower value 1.02 | locus YDR335W, strain msn5, stronger effect = lower value 1.02 | locus YDR388W, stronger effect = lower value 0.998 | locus YDR392W, strain spt3, stronger effect = lower value 1.03 | locus YDR502C, strain sam2, stronger effect = lower value 1.01 | locus YEL003W, strain gim4, stronger effect = lower value 1.02 | locus YEL037C, strain rad23, stronger effect = lower value 1.02 | locus YEL061C, strain CIN8 (second series), stronger effect = lower value 1.01 | locus YEL061C, strain CIN8, stronger effect = lower value 1.01 | locus YER015W, strain faa2, stronger effect = lower value 1.02 | locus YER016W, strain bim1, stronger effect = lower value 1.01 | locus YER110C, stronger effect = lower value 0.989 | locus YER111C, strain swi4, stronger effect = lower value 1.02 | locus YER155C, strain BEM2 (second series), stronger effect = lower value 1.03 | locus YER155C, strain BEM2, stronger effect = lower value 0.994 | locus YER167W, strain BCK2, stronger effect = lower value 1.01 | locus YFR010W, strain ubp6, stronger effect = lower value 1.02 | locus YGL078C, strain dbp3, stronger effect = lower value 0.993 | locus YGL086W, strain mad1, stronger effect = lower value 0.986 | locus YGL167C, strain pmr1, stronger effect = lower value 1.03 | locus YGL173C, strain kem1, stronger effect = lower value 1.02 | locus YGL227W, strain vid30, stronger effect = lower value 1.03 | locus YGL240W, strain doc1, stronger effect = lower value 1.02 | locus YGL248W, strain PDE1, stronger effect = lower value 1.02 | locus YGL253W, strain hxk2, stronger effect = lower value 1.02 | locus YGR078C, strain PAC10, stronger effect = lower value 1.03 | locus YGR135W, strain pre9, stronger effect = lower value 1 | locus YGR252W, strain gcn5, stronger effect = lower value 0.983 | locus YHR013C, strain ard1, stronger effect = lower value 1.01 | locus YHR027C, strain rpn1, stronger effect = lower value 1.03 | locus YHR030C, strain SLT2, stronger effect = lower value 1.02 and 0.885 | locus YHR079C, strain IRE1 (second series), stronger effect = lower value 0.986 | locus YHR079C, strain IRE1, stronger effect = lower value 0.897 | locus YHR094C, strain hxt1, stronger effect = lower value 0.994 | locus YHR129C, strain ARP1, stronger effect = lower value 1.01 | locus YHR142W, strain chs7, stronger effect = lower value 1.03 | locus YHR200W, strain rpn10, stronger effect = lower value 1.01 | locus YIL066C, strain RNR3, stronger effect = lower value 1.03 | locus YIL073C, strain SPO22, stronger effect = lower value 1.01 | locus YIL125W, strain kgd1, stronger effect = lower value 0.997 | locus YIR030C, strain dcg1, stronger effect = lower value 0.995 | locus YJL092W, strain hpr5, stronger effect = lower value 1.03 | locus YJL095W, strain BCK1 (second series), stronger effect = lower value 1.02 | locus YJL095W, strain BCK1, stronger effect = lower value 1.04 and 0.924 | locus YJL115W, strain asf1, stronger effect = lower value 1.01 | locus YJL129C, strain trk1, stronger effect = lower value 1.02 | locus YJL134W, strain LCB3, stronger effect = lower value 1.01 | locus YJL154C, strain vps35, stronger effect = lower value 1.01 | locus YJL164C, strain tpk1, stronger effect = lower value 1.03 | locus YJL166W, strain qcr8, stronger effect = lower value 1.03 | locus YJL168C, strain set2, stronger effect = lower value 0.994 | locus YJL187C, strain SWE1 (second series), stronger effect = lower value 1.03 | locus YJL187C, strain SWE1, stronger effect = lower value 1.02 | locus YJR043C, strain POL32, stronger effect = lower value 1.03 | locus YJR066W, strain TOR1, stronger effect = lower value 0.898 | [1] 1.04 | locus YKL009W, strain mrt4, stronger effect = lower value 0.996 | locus YKL068W, stronger effect = lower value 1.01 | locus YKL085W, strain MDH1 (second series), stronger effect = lower value 0.989 | locus YKL085W, strain MDH1, stronger effect = lower value 0.989 | locus YKL160W, strain elf1, stronger effect = lower value 1.02 | locus YKL190W, strain CNB1, stronger effect = lower value 1.01 | locus YKR001C, strain vps1, stronger effect = lower value 1.01 | locus YKR026C, strain gcn3, stronger effect = lower value 1.02 | locus YKR091W, strain srl3, stronger effect = lower value 1.02 | locus YLL001W, strain dnm1, stronger effect = lower value 1.02 | locus YLL026W, stronger effect = lower value 1.02 | locus YLL041C, strain sdh2, stronger effect = lower value 1.02 | locus YLR027C, strain aat2, stronger effect = lower value 1.02 | locus YLR039C, strain RIC1, stronger effect = lower value 1.08 | locus YLR058C, strain SHM2, stronger effect = lower value 1.01 | locus YLR102C, strain apc9, stronger effect = lower value 0.988 | locus YLR221C, strain rsa3, stronger effect = lower value 1.02 | locus YLR258W, strain gsy2, stronger effect = lower value 1.02 | locus YLR262C, strain YPT6 (second series), stronger effect = lower value 1.06 | locus YLR262C, strain YPT6, stronger effect = lower value 1.04 | locus YLR268W, strain sec22, stronger effect = lower value 1.02 | locus YLR320W, strain mms22, stronger effect = lower value 1.04 | locus YLR330W, strain CHS5, stronger effect = lower value 1.02 | locus YLR342W, strain FKS1 (second series), stronger effect = lower value 1.01 | locus YLR342W, strain FKS1, stronger effect = lower value 1.03 | locus YLR357W, strain rsc2, stronger effect = lower value 1.02 | locus YLR370C, strain arc18, stronger effect = lower value 1.02 | locus YLR371W, strain rom2, stronger effect = lower value 0.988 | locus YLR384C, strain iki3, stronger effect = lower value 1.02 | locus YLR418C, strain cdc73, stronger effect = lower value 1.01 | locus YML016C, strain PPZ1, stronger effect = lower value 1.02 | locus YML032C, strain rad52, stronger effect = lower value 0.982 | locus YML120C, strain ndi1, stronger effect = lower value 1.02 | locus YML124C, strain tub3, stronger effect = lower value 0.996 | locus YMR058W, strain fet3, stronger effect = lower value 1.03 | locus YMR078C, strain ctf18, stronger effect = lower value 0.993 | locus YMR125W, strain sto1, stronger effect = lower value 1.01 | locus YMR129W, stronger effect = lower value 1.02 | locus YMR205C, strain PFK2, stronger effect = lower value 1.03 | locus YMR223W, strain ubp8, stronger effect = lower value 1.01 | locus YMR231W, strain pep5, stronger effect = lower value 1.01 | locus YMR263W, strain SAP30, stronger effect = lower value 1.02 | locus YMR307W, strain GAS1, stronger effect = lower value 1.04 | locus YNL067W, strain RPL9B, stronger effect = lower value 1.02 | locus YNL071W, strain lat1, stronger effect = lower value 1.02 | [2] 1.01 | locus YNL183C, strain NPR1, stronger effect = lower value 0.908 | locus YNL209W, strain ssb2, stronger effect = lower value 1.02 | locus YNL233W, strain BNI4, stronger effect = lower value 1.03 | locus YNL248C, strain rpa49, stronger effect = lower value 1.01 | locus YNL250W, strain rad50, stronger effect = lower value 0.986 | locus YNL271C, strain bni1, stronger effect = lower value 0.998 | locus YNL298W, strain CLA4, stronger effect = lower value 0.991 | locus YNL307C, strain MCK1, stronger effect = lower value 1 | locus YNL322C, strain KRE1 (second series), stronger effect = lower value 1.02 | [3] 1.01 | locus YNR049C, strain mso1, stronger effect = lower value 1.02 | locus YNR052C, strain pop2, stronger effect = lower value 0.998 | locus YOL006C, strain TOP1, stronger effect = lower value 1.11 | locus YOL012C, strain htz1 1.19 | locus YOL147C, strain pex11, stronger effect = lower value 0.996 | locus YOR001W, strain rrp6, stronger effect = lower value 1.02 | locus YOR061W, strain CKA2, stronger effect = lower value 1.02 | locus YOR069W, strain VPS5, stronger effect = lower value 1.01 | locus YOR070C, strain gyp1, stronger effect = lower value 1.02 | locus YOR080W, strain dia2, stronger effect = lower value 1.02 | locus YOR083W, strain WHI5, stronger effect = lower value 1.01 | locus YOR106W, strain vam3, stronger effect = lower value 1.02 | locus YOR136W, strain idh2, stronger effect = lower value 1 | locus YOR144C, strain elg1, stronger effect = lower value 1 | locus YOR184W, strain ser1, stronger effect = lower value 1.01 | locus YOR231W, strain MKK1, stronger effect = lower value 0.901 | locus YOR265W, strain rbl2, stronger effect = lower value 1.02 | locus YOR270C, strain vph1, stronger effect = lower value 0.954 | locus YOR290C, strain snf2, stronger effect = lower value 1.02 | locus YOR316C, strain cot1, stronger effect = lower value 0.989 | locus YPL051W, strain arl3, stronger effect = lower value 1.02 | locus YPL078C, strain atp4, stronger effect = lower value 1.02 | locus YPL106C, strain sse1, stronger effect = lower value 1.05 | locus YPL240C, strain hsp82, stronger effect = lower value 1.03 | locus YPL256C, strain CLN2, stronger effect = lower value 0.894 | locus YPR119W, strain clb2, stronger effect = lower value 1 | locus YPR141C, strain kar3, stronger effect = lower value 0.995 | locus YPR163C, strain tif3, stronger effect = lower value 1 | locus YPR167C, strain met16, stronger effect = lower value 0.996 | strain wtn01, stronger effect = lower value 1.01
